# Records with an inconclusive call do not appear. A number with no mark means an inactive call. The source made the active and inactive calls. Unless noted, calls come from the whole dose curve; as a rule, active = well fitted curve in the direction sought with a large enough effect; inconclusive = small, poorly fitted or top-dose-only effect, or another doubt; inactive = no such curve, though single readings can be large; an effect the other way counts as inactive or inconclusive.
# What was measured:
# [1] = qHTS Assay for Identifying Gametocytocidal Compounds (AID 743244);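 note: % is set by controls: 0 for no effect and ±100 for the full control effect; actives lower the fluorescent signal which means gametocytes are killed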; settings: P. falciparum 3D7 stage III-V gametocytes, alamarBlue, 72 h; max response: hits give low values
# Summary of the method: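 Compounds are pinned into medium, gametocytes (stage III–V, 3D7, 20,000 cells/well) added, and plates held 72 h at 37 °C in 5% CO2. AlamarBlue follows for 24 h before fluorescence reading.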
# [2] = Drug repurposing screens with cells derived from glioblastoma tumor samples (AID 1345199); settings: GBM patient neurospheres viability, ATP luminescence, 48 h; for Potency: tumour line A; note: potency is the fitted concentration of half-maximal effect; for activity, negative = cell killing: % is set by controls: 0 for no effect and ±100 for the full control effect; for all read-outs here: nearly all actives have a fitted effect of over 40% in size
# Summary of the method: (§1)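 Primary testing used CD133+ neurospheres from four GBM patients, seven concentrations, 48 h exposure and ATP-based viability; confirmation added three slower-growing patient lines.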
# astro = experiment: as above; settings: viability, ATP luminescence, 48 h; series mostly up to 45.9 µM
# Summary of the method: as §1
# [3] = target: Luciferin 4-monooxygenase (Photinus pyralis) (UniProt P08659); experiment: Biochemical firefly luciferase enzyme assay for NPC (AID 624030);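 note: purified P. pyralis luciferase at 10 nM with luciferin and ATP substrate; 0% = DMSO and -100% = full luciferase inhibition by PTC124 control; nearly all actives have a fitted effect of over 70% in size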
# Chain of Luciferin 4-monooxygenase (Photinus pyralis) (P08659 whole entry, looked up): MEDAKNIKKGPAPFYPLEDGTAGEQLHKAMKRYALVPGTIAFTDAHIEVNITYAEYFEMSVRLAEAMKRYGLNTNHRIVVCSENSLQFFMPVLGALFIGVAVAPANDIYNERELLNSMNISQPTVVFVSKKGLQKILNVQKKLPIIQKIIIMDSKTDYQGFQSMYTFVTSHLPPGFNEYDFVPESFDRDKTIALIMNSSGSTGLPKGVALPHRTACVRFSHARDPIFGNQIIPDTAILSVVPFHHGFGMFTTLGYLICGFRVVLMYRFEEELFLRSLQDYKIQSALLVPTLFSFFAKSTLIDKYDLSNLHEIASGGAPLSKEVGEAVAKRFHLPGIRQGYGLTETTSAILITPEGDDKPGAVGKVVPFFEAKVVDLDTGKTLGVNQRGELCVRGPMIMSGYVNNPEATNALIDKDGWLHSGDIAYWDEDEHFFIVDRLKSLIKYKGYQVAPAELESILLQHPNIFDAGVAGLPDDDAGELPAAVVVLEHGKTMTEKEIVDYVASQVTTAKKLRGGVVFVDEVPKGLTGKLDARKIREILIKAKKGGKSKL
# Summary of the method: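 Purified P. pyralis luciferase at 10 nM in 50 mM Tris Acetate (final), luminescence read within 5 minutes of enzyme addition to compounds. Activity normalised to PTC124 versus DMSO; concentration-response curves classed by r2, magnitude and activity.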
# [4] = P-glycoprotein substrates identified in KB-3-1 adenocarcinoma cell line, qHTS therapeutic library screen (AID 1346986); note: nearly all actives have a fitted effect of over 60% in size;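 note: potency is the fitted concentration of half-maximal effect; potency is for cytotoxicity meaning loss of cell viability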
# Summary of the method: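 In 1536-well format, 500 cells/well received pinned compound titrations and were incubated 72 h, 5% CO2. Viability was read by CellTiter-Glo; cytotoxic if AC50 < 10 uM and efficacy >50%.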
# [5] = qHTS to identify inhibitors of the type 1 interferon - major histocompatibility complex class I in skeletal muscle: primary screen against the NCATS Mechanism Interrogation Plate v5.0 (MIPE) Libary (AID 1347411); note: nearly all actives have a fitted effect of over 65% in size; note: potency is the fitted concentration of half-maximal effect;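 for activity change, negative = inhibition: plate controls were vehicle for no effect and reference inhibitor for full effect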
# Summary of the method: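 Seed engineered human myoblasts (HLA-B HiBit) in medium without dexamethasone containing 4 ng/ml IFN-beta; after 1 hr add compound titrations (top 46 uM final). Incubate 24 hrs at 37 C, lyse 10 min with HiBiT reagent, read luminescence.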
# [6] = qHTS assay to identify inhibitors of the type 1 interferon - major histocompatibility complex class I in skeletal muscle: Counter screen cell viability and HiBit confirmation (AID 1347412); settings: iHSKM muscle cells + IFN-b, HiBiT or CellTiter-Glo, 24 h; for Potency: HiBiT; note: potency is the fitted concentration of half-maximal effect; for activity change, negative = inhibition: % is set by controls: 0 for no effect and ±100 for the full control effect; for all read-outs here: nearly all actives have a fitted effect of over 60% in size
# Summary of the method: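 Duplicate plates, pinned identically: one read for HiBiT-tagged endogenous HLA-B luminescence, the other for ATP-content viability via CellTiter Glo. Cells were genome-engineered human myoblasts given 4 ng/ml IFN-b; compounds 12-pt, 1:3 from 46 uM final; 24 hr exposure.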
# [7] = tested on: Zika virus NS2B-NS3 protease; experiment: Primary screen GU AMC qHTS for Zika virus inhibitors (AID 1347154);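 note: 0% = no-inhibitor control and -100% = no-enzyme control; nearly all actives have a fitted effect of over 70% in size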
# Summary of the method: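 Unlinked Zika NS2B hydrophilic domain–NS3 protease complex at 25 nM in 10 mM Tris-HCl pH 8.0, 0.01% Tween 20, with an AMC peptide substrate. Fluorescence change (340/450 nm) over 15 min at room temperature, normalized to controls, fitted to 4-parameter Hill.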
# [8] = Primary qHTS for small molecule stabilizers of the endoplasmic reticulum resident proteome: Secreted ER Calcium Modulated Protein (SERCaMP) assay (AID 1508630); note: % is set by controls: 0 for no effect and ±100 for the full control effect
# Summary of the method: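 The SH-SY5Y reporter protocol was run at 3 concentrations up to 38.3 uM (primary) or 11 concentrations (follow-up): 16 h compound, 100 nM thapsigargin for 4 h, then extracellular luciferase luminescence.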
# [9] = target: Cytochrome P450 2D6 (Homo sapiens) (UniProt P10635); experiment: Cytochrome P450 family 2 subfamily D member 6 (CYP2D6) small molecule antagonists: luciferase biochemical (cell-free) qHTS assay (AID 1645840; active = well fitted curve in the direction sought with a large enough effect in the repeat runs; an effect the other way counts as inactive or inconclusive; note: % is set by controls: 0 for no effect and ±100 for the full control effect; nearly all actives have a fitted effect of over 55% in size)
# Chain of Cytochrome P450 2D6 (Homo sapiens) (P10635 whole entry, looked up): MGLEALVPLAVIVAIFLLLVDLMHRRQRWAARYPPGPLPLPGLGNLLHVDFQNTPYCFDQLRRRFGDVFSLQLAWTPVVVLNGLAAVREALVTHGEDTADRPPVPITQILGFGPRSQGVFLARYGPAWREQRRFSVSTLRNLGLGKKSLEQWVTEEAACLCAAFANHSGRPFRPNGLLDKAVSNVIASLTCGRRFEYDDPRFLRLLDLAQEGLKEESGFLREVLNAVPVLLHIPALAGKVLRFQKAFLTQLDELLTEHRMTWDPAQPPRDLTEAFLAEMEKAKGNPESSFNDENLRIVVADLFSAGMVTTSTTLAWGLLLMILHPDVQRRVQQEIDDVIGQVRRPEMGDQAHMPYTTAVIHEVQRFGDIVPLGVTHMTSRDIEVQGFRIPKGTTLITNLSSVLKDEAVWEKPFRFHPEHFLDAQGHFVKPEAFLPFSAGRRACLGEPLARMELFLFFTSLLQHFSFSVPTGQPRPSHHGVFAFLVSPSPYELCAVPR
# Summary of the method: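 P450-Glo CYP2D6 system: proluciferin substrate converted by enzyme to luciferin, read by luminescence proportional to activity. Enzyme-substrate mix with compound 10 min at room temperature, then NADPH regeneration 1 h before detection reagent.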
# [10] = target: Cytochrome P450 2C9 (Homo sapiens) (UniProt P11712); experiment: Cytochrome P450 family 2 subfamily C member 9 (CYP2C9) small molecule antagonists: luciferase biochemical (cell-free) qHTS assay (AID 1645842; active = well fitted curve in the direction sought with a large enough effect in the repeat runs; an effect the other way counts as inactive or inconclusive; note: potency is the fitted concentration of half-maximal effect; nearly all actives have a fitted effect of over 55% in size)
# Chain of Cytochrome P450 2C9 (Homo sapiens) (P11712 whole entry, looked up): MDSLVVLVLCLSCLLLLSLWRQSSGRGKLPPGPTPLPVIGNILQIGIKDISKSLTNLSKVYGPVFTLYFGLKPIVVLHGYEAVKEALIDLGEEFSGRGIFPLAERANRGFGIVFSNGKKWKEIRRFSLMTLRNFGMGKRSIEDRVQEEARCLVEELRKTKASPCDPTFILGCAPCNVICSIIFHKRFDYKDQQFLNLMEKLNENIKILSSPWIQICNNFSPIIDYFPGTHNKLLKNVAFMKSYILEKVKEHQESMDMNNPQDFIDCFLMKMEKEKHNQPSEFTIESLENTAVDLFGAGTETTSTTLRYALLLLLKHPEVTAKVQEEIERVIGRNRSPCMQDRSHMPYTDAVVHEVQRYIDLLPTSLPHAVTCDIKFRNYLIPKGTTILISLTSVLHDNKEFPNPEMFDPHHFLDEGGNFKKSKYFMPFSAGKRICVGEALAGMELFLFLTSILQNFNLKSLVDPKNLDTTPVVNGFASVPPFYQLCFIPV
# Summary of the method: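 P450-Glo CYP2C9 system: proluciferin substrate with enzyme in mix containing 0.4% BSA, 10 min at room temperature, then NADPH regeneration solution added and incubated 1 h at 37C. Detection reagent stopped reaction; luminescence read after 20 min as RLU.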
# [11] = at 45.9 µM (top of the series), tumour line B
# [12] = at 45.9 µM (top of the series), tumour line D
# [13] = at 46.1 µM (top of the series), tumour line C
smiles,measurement,setting,value
C[N+]1(C)CCN(CC(O)(c2ccccc2)C2CCCCC2)CC1 (centres undefined),max response,[1],-2.89%
same,"activity, negative = cell killing",[2]; [11],4.18%
same,"activity, negative = cell killing",[2]; [12],-11.4%
same,"activity, negative = cell killing",[2]; [13],3.68%
same,Potency,astro,inactive
CC1(C)N=C(N)N=C(N)N1c1ccc(Cl)cc1,Potency,[3],inactive
same,max response,[1],-2.29%
same,Potency,astro,inactive
COc1cc(OC)cc(N(CCNC(C)C)c2ccc3ncc(-c4cnn(C)c4)nc3c2)c1,Potency,[4],10.3 µM (active)
same,Potency,[5],13.1 µM (active)
same,Potency,[6],17.6 µM (active)
COc1ccc(C(=O)Nc2sc3c(c2C(N)=O)CCCC3)cc1OC,Potency,[4],inactive
same,Potency,[7],inactive
same,Potency,[8],inactive
C=C1C(=O)O[C@H]2[C@H]1CC/C(C)=C\CC[C@@]1(C)O[C@@H]21,Potency,astro,20 µM (active)
NC(=O)c1sc(-c2ccsc2)cc1N,Potency,[4],inactive
same,Potency,[7],inactive
CN1CCC(c2c(O)cc(O)c3c(=O)cc(-c4ccccc4Cl)oc23)C1CO (centres undefined),Potency,[4],0.92 µM (active)
same,Potency,[5],0.739 µM (active)
same,Potency,[6],0.787 µM (active)
same,"activity change, negative = inhibition","[6]; Viability, at 45.9 µM (top of the series)",-2.93%
C=C1/C(=C\C=C2/CCC[C@]3(C)[C@@H]([C@H](C)OCCC(C)(C)O)CC[C@@H]23)C[C@@H](O)C[C@@H]1O,max response,[1],-1.53%
same,"activity, negative = cell killing",[2]; [11],-19.1%
same,"activity, negative = cell killing",[2]; [12],-17.2%
same,"activity, negative = cell killing",[2]; [13],-27.4%
same,Potency,[2],25.1 µM (active)
N#C/C(=C(\N)Sc1ccc(N)cc1)c1ccccc1C(F)(F)F,Potency,[4],inactive
CC(C)=CCC/C(C)=C/CC/C(C)=C/CSc1ccccc1C(=O)O,Potency,[4],inactive
same,Potency,[5],inactive
NC(=O)c1nc(F)c[nH]c1=O,Potency,[4],inactive
same,Potency,[5],inactive
C#C[C@]1(OC(C)=O)CC[C@H]2[C@@H]3CCC4=CC(=O)CC[C@@H]4[C@H]3CC[C@@]21C,max response,[1],-3.45%
same,"activity, negative = cell killing",[2]; [11],-16%
same,"activity, negative = cell killing",[2]; [13],-23.2%
same,Potency,[2],35.5 µM (active)
NCCNCCN,max response,[1],9.59%
same,"activity, negative = cell killing",[2]; [11],-28%
same,Potency,[2],28.2 µM (active)
same,Potency,astro,inactive
Clc1ccc2ncc(-c3cccc(NC4CCNC4)n3)n2c1 (centres undefined),Potency,[4],0.82 µM (active)
Cc1cc(N2CCOCC2)cc2[nH]c(-c3c(NCC(O)c4cccc(Cl)c4)cc[nH]c3=O)nc12 (centres undefined),Potency,[4],2.06 µM (active)
CC1CN(CC(=O)Nc2ccc3c(c2)Cc2cccc(-c4cc(=O)cc(N5CCOCC5)o4)c2S3)CC(C)O1 (centres undefined),Potency,[4],inactive
same,Potency,[9],inactive
same,Potency,[10],2.68 µM (active)
